Among the data in PMC11006913 are binding signal values, retold here.

Common to all, as to assay: PBM; 200 nM protein, PBS
Settings in all cases: dsDNA, one strand shown

In experiment [1] the target is HOXB4 (Homo sapiens, UniProt P17483 148-234).
Experiment [2] has as its target T1, VENTX (Homo sapiens, UniProt O95231 78-163, R121Q).
T1 sequence: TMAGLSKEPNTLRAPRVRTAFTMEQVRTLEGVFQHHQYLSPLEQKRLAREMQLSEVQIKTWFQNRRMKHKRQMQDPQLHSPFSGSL

Experiment [3] has as its target HOXA4 (Homo sapiens, UniProt Q00056 201-287, W262R).
The target in experiment [4] is ALX4 (Homo sapiens, UniProt Q9H161 200-286).
Experiment [5] deals with T2, PAX4 (Homo sapiens, UniProt O43316 9-242, R200K).
T2 sequence: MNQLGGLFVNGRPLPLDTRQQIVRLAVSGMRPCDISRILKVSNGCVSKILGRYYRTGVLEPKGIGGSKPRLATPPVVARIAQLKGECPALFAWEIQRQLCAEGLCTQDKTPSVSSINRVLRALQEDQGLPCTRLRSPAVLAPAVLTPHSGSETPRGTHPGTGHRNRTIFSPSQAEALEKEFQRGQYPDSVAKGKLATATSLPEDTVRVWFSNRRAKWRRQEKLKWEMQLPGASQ

For experiment [6], the target named is PRRX1 (Homo sapiens, UniProt P54821 80-166, F113S).
In experiment [7] the target is T3, VENTX (Homo sapiens, UniProt O95231 78-163, Y115F).
T3 sequence: T1 sequence with Y38F, Q44R

In experiment [8] the target is HOXA2 (Homo sapiens, UniProt O43364 129-215, R185T).
In experiment [9] the target is HOXA4 (Homo sapiens, UniProt Q00056 201-287, R217L).
Experiment [10] concerns the target HOXB4 (Homo sapiens, UniProt P17483 148-234, V174I).
The target of experiment [11] is T4, PAX4 (Homo sapiens, UniProt O43316 9-242, R200Q).
T4 sequence: T2 sequence with K192Q

Experiment [12] addresses T5, PAX4 (Homo sapiens, UniProt O43316 9-242, F177V).
T5 sequence: T2 sequence with F169V, K192R

Experiment [13] concerns the target HOXA4 (Homo sapiens, UniProt Q00056 201-287).
The target in experiment [14] is MSX2 (Homo sapiens, UniProt P35548 130-214).
The target of experiment [15] is T6, PAX4 (Homo sapiens, UniProt O43316 9-242, F177Y).
T6 sequence: T2 sequence with F169Y, K192R

Experiment [16] has as its target MSX2 (Homo sapiens, UniProt P35548 130-214, F161Y).
In experiment [17] the target is VAX1 (Homo sapiens, UniProt Q5SQQ9 86-172, T142I).
Experiment [18] concerns the target HOXA4 (Homo sapiens, UniProt Q00056 201-287, W262F).
Experiment [19] has as its target PRRX1 (Homo sapiens, UniProt P54821 80-166).
In experiment [20] the target is VAX1 (Homo sapiens, UniProt Q5SQQ9 86-172, K157R).

Changes are numbered by the printed parent chain.

Chain of HOXA4 (Homo sapiens, UniProt Q00056 201-287, W262R) (Q00056 201-287 W262R): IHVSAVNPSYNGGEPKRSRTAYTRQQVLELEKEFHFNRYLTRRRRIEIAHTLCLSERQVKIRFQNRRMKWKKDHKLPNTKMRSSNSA
Chain of HOXA4 (Homo sapiens, UniProt Q00056 201-287, R217L) (Q00056 201-287 R217L): as the sequence (Q00056 201-287 W262R) above, with R17L, R62W counted along it
Chain of VAX1 (Homo sapiens, UniProt Q5SQQ9 86-172, T142I) (Q5SQQ9 86-172 T142I): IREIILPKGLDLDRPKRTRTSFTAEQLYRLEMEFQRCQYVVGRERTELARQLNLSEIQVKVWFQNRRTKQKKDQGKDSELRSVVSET
Chain of PRRX1 (Homo sapiens, UniProt P54821 80-166, F113S) (P54821 80-166 F113S): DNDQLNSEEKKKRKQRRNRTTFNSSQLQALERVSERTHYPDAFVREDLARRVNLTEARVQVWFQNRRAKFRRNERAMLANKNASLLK
Chain of MSX2 (Homo sapiens, UniProt P35548 130-214) (P35548 130-214): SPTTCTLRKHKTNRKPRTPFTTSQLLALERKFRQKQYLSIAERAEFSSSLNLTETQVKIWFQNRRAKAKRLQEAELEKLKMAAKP
Chain of PRRX1 (Homo sapiens, UniProt P54821 80-166) (P54821 80-166): as the sequence (P54821 80-166 F113S) above, with S34F counted along it
Chain of HOXB4 (Homo sapiens, UniProt P17483 148-234) (P17483 148-234): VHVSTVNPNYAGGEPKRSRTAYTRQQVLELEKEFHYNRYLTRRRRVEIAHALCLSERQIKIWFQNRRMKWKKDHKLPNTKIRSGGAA
Chain of ALX4 (Q9H161 200-286): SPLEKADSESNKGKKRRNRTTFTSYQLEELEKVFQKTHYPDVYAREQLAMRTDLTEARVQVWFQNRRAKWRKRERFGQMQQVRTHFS
Chain of VAX1 (Homo sapiens, UniProt Q5SQQ9 86-172, K157R) (Q5SQQ9 86-172 K157R): as the sequence (Q5SQQ9 86-172 T142I) above, with I57T, K72R counted along it
Chain of HOXA2 (O43364 129-215 R185T): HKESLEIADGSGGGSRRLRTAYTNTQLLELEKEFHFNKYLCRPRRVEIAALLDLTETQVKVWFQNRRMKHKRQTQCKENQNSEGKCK
Chain of HOXB4 (Homo sapiens, UniProt P17483 148-234, V174I) (P17483 148-234 V174I): as the sequence (P17483 148-234) above, with V27I counted along it
Chain of HOXA4 (Homo sapiens, UniProt Q00056 201-287, W262F) (Q00056 201-287 W262F): as the sequence (Q00056 201-287 W262R) above, with R62F counted along it
Chain of HOXA4 (Homo sapiens, UniProt Q00056 201-287) (Q00056 201-287): as the sequence (Q00056 201-287 W262R) above, with R62W counted along it
Chain of MSX2 (Homo sapiens, UniProt P35548 130-214, F161Y) (P35548 130-214 F161Y): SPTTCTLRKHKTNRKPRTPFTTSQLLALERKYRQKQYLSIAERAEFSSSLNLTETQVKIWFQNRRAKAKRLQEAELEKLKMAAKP

Turning to TAATTATA, the binding signal in [1] is 13.5 upbm affinity estimate (log intensity, higher = more binding, comparable within an allelic series); in experiment [2], 11.9 upbm affinity estimate (log intensity, higher = more binding, comparable within an allelic series); in experiment [3] it was 10.8 upbm affinity estimate (log intensity, higher = more binding, comparable within an allelic series); in experiment [4] it was 14.3 upbm affinity estimate (log intensity, higher = more binding, comparable within an allelic series); in [5], 11.7 upbm affinity estimate (log intensity, higher = more binding, comparable within an allelic series); in experiment [6], 11.8 upbm affinity estimate (log intensity, higher = more binding, comparable within an allelic series). Further, the binding signal in [7] is 11.8 upbm affinity estimate (log intensity, higher = more binding, comparable within an allelic series); in [8] it was 13.6 upbm affinity estimate (log intensity, higher = more binding, comparable within an allelic series); in [9], 12.7 upbm affinity estimate (log intensity, higher = more binding, comparable within an allelic series); in experiment [10] it was 14.3 upbm affinity estimate (log intensity, higher = more binding, comparable within an allelic series); in [11], 12.1 upbm affinity estimate (log intensity, higher = more binding, comparable within an allelic series); in [12] it was 10.7 upbm affinity estimate (log intensity, higher = more binding, comparable within an allelic series). The binding signal in [13] is 14.2 upbm affinity estimate (log intensity, higher = more binding, comparable within an allelic series); in experiment [14] it was 14 upbm affinity estimate (log intensity, higher = more binding, comparable within an allelic series); in experiment [15], 11 upbm affinity estimate (log intensity, higher = more binding, comparable within an allelic series); in experiment [16], 13.6 upbm affinity estimate (log intensity, higher = more binding, comparable within an allelic series); in experiment [17] it was 13.4 upbm affinity estimate (log intensity, higher = more binding, comparable within an allelic series); in experiment [18], 12.1 upbm affinity estimate (log intensity, higher = more binding, comparable within an allelic series). Also, the binding signal in [19] was 13.6 upbm affinity estimate (log intensity, higher = more binding, comparable within an allelic series); in experiment [20], 13.4 upbm affinity estimate (log intensity, higher = more binding, comparable within an allelic series).

GCTAATTA: the binding signal is 13.6 upbm affinity estimate (log intensity, higher = more binding, comparable within an allelic series) in experiment [1]; 13 upbm affinity estimate (log intensity, higher = more binding, comparable within an allelic series) in experiment [2]; 10.8 upbm affinity estimate (log intensity, higher = more binding, comparable within an allelic series) in experiment [3]; 14.6 upbm affinity estimate (log intensity, higher = more binding, comparable within an allelic series) in experiment [4]; 12.3 upbm affinity estimate (log intensity, higher = more binding, comparable within an allelic series) in experiment [5]; 12 upbm affinity estimate (log intensity, higher = more binding, comparable within an allelic series) in experiment [6]. Also, the binding signal was 12.8 upbm affinity estimate (log intensity, higher = more binding, comparable within an allelic series) in experiment [7]; 14.2 upbm affinity estimate (log intensity, higher = more binding, comparable within an allelic series) in experiment [8]; 13 upbm affinity estimate (log intensity, higher = more binding, comparable within an allelic series) in [9]; 14.3 upbm affinity estimate (log intensity, higher = more binding, comparable within an allelic series) in experiment [10]; 12.9 upbm affinity estimate (log intensity, higher = more binding, comparable within an allelic series) in experiment [11]; 10.9 upbm affinity estimate (log intensity, higher = more binding, comparable within an allelic series) in experiment [12]. Further, the binding signal in experiment [13] is 14.3 upbm affinity estimate (log intensity, higher = more binding, comparable within an allelic series); in [14], 14.3 upbm affinity estimate (log intensity, higher = more binding, comparable within an allelic series); in experiment [15] it was 11.4 upbm affinity estimate (log intensity, higher = more binding, comparable within an allelic series); in experiment [16], 13.8 upbm affinity estimate (log intensity, higher = more binding, comparable within an allelic series); in experiment [17] it was 14.1 upbm affinity estimate (log intensity, higher = more binding, comparable within an allelic series); in [18] it was 13 upbm affinity estimate (log intensity, higher = more binding, comparable within an allelic series). In addition, the binding signal was 13.7 upbm affinity estimate (log intensity, higher = more binding, comparable within an allelic series) in experiment [19] and 14.2 upbm affinity estimate (log intensity, higher = more binding, comparable within an allelic series) in [20].

Consider ATAATTAC, for which the binding signal in experiment [1] is 13.5 upbm affinity estimate (log intensity, higher = more binding, comparable within an allelic series); in [2], 12.1 upbm affinity estimate (log intensity, higher = more binding, comparable within an allelic series); in experiment [3], 10.9 upbm affinity estimate (log intensity, higher = more binding, comparable within an allelic series); in experiment [4] it was 14 upbm affinity estimate (log intensity, higher = more binding, comparable within an allelic series); in experiment [5], 11.8 upbm affinity estimate (log intensity, higher = more binding, comparable within an allelic series); in [6], 11.6 upbm affinity estimate (log intensity, higher = more binding, comparable within an allelic series). Further, the binding signal in [7] was 12 upbm affinity estimate (log intensity, higher = more binding, comparable within an allelic series); in experiment [8], 13.7 upbm affinity estimate (log intensity, higher = more binding, comparable within an allelic series); in experiment [9], 12.8 upbm affinity estimate (log intensity, higher = more binding, comparable within an allelic series); in experiment [10], 14.2 upbm affinity estimate (log intensity, higher = more binding, comparable within an allelic series); in [11], 12.3 upbm affinity estimate (log intensity, higher = more binding, comparable within an allelic series); in [12], 10.8 upbm affinity estimate (log intensity, higher = more binding, comparable within an allelic series). In addition, the binding signal was 14.2 upbm affinity estimate (log intensity, higher = more binding, comparable within an allelic series) in experiment [13]; 14 upbm affinity estimate (log intensity, higher = more binding, comparable within an allelic series) in experiment [14]; 11.2 upbm affinity estimate (log intensity, higher = more binding, comparable within an allelic series) in [15]; 13.7 upbm affinity estimate (log intensity, higher = more binding, comparable within an allelic series) in experiment [16]; 13.4 upbm affinity estimate (log intensity, higher = more binding, comparable within an allelic series) in experiment [17]; 12.2 upbm affinity estimate (log intensity, higher = more binding, comparable within an allelic series) in [18]. The binding signal in experiment [19] is 13.5 upbm affinity estimate (log intensity, higher = more binding, comparable within an allelic series); in experiment [20] it was 13.5 upbm affinity estimate (log intensity, higher = more binding, comparable within an allelic series).

CTTAATTA: the binding signal was 13.5 upbm affinity estimate (log intensity, higher = more binding, comparable within an allelic series) in experiment [1]; 12.5 upbm affinity estimate (log intensity, higher = more binding, comparable within an allelic series) in experiment [2]; 11 upbm affinity estimate (log intensity, higher = more binding, comparable within an allelic series) in [3]; 14.5 upbm affinity estimate (log intensity, higher = more binding, comparable within an allelic series) in experiment [4]; 12.1 upbm affinity estimate (log intensity, higher = more binding, comparable within an allelic series) in [5]; 12 upbm affinity estimate (log intensity, higher = more binding, comparable within an allelic series) in experiment [6]. Further, the binding signal was 12.3 upbm affinity estimate (log intensity, higher = more binding, comparable within an allelic series) in experiment [7]; 13.8 upbm affinity estimate (log intensity, higher = more binding, comparable within an allelic series) in experiment [8]; 13.1 upbm affinity estimate (log intensity, higher = more binding, comparable within an allelic series) in experiment [9]; 14.2 upbm affinity estimate (log intensity, higher = more binding, comparable within an allelic series) in [10]; 12.6 upbm affinity estimate (log intensity, higher = more binding, comparable within an allelic series) in [11]; 11 upbm affinity estimate (log intensity, higher = more binding, comparable within an allelic series) in experiment [12]. Besides, the binding signal in experiment [13] is 14.3 upbm affinity estimate (log intensity, higher = more binding, comparable within an allelic series); in experiment [14] it was 14 upbm affinity estimate (log intensity, higher = more binding, comparable within an allelic series); in experiment [15], 11.5 upbm affinity estimate (log intensity, higher = more binding, comparable within an allelic series); in experiment [16] it was 13.6 upbm affinity estimate (log intensity, higher = more binding, comparable within an allelic series); in [17] it was 13.9 upbm affinity estimate (log intensity, higher = more binding, comparable within an allelic series); in experiment [18] it was 13 upbm affinity estimate (log intensity, higher = more binding, comparable within an allelic series). Besides, the binding signal in [19] is 13.6 upbm affinity estimate (log intensity, higher = more binding, comparable within an allelic series); in experiment [20], 13.8 upbm affinity estimate (log intensity, higher = more binding, comparable within an allelic series).
